# A selection: hits, their analogues and other compounds. The true share with any hit is near 1.7%.
# Mtb hypoxia rep: inhibitors of hypoxia-regulated fluorescent reporter in Mycobacterium tuberculosis; hit rate 0.1% among 300,000; AID 1159583; fluorescence inhibition, % (test concentration not listed); M. tuberculosis hypoxia-regulated fluorescent reporter, fluorescence; in the data active means fluorescence inhibition mostly above about 23%, no sharp cut-off; inactive means mostly below about 17%
# CCHFV vOTU inh: CCHFV vOTU protease inhibition | Pep-AMC fluorescence | inhibition, % at 11.5 µM | AID 651958 | hit rate 0.55% among 370,000; in the data active means inhibition above about 30%; further: 0% = vehicle wells with enzyme and 100% = no enzyme wells
# PfHsp40 rescue: restores yeast growth despite PfHsp40 toxicity; S. cerevisiae expressing PfHsp40, growth rescue, ATP luminescence; growth rescue, % at 12.5 µM; hit rate 0.68% among 340,000; AID 504582; in the data active means growth rescue above about 28%, passing the limit was not always enough; inconclusive means no clear call, values can overlap the other calls;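 further: yeast W303a lacking pdr1 and pdr3 grown in galactose medium; growth measured after three days at 30 °C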
# BH1578 lux ind: quorum light induction in luxS cqsA deficient V. cholerae | AID 588436 | hit rate 0.16% among 350,000 | V. cholerae BH1578 lux reporter, luminescence, 6 h | activation, % at 18.7 µM; in the data active means activation mostly above about 9.7%, no sharp cut-off; inconclusive means no clear call, values can overlap the other calls; inactive means mostly below about 3.7%
# ugtP null kill: growth inhibition of S. aureus ugtP deletion strain; S. aureus RN4220 ugtP deletion, OD600 growth, 16 h; growth inhibition, % (test concentration not listed); hit rate 0.54% among 330,000; AID 1259309; in the data active means growth inhibition above about 68%;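 further: plate controls were untreated wells for no effect and antibiotic for full effect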
# RN4220 kill: S. aureus RN4220 growth inhibition. hit rate 0.33% among 330,000. inhibition, % (test concentration not listed). OD600, 16 h; in the data active means inhibition above about 85%;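 further: plate controls were untreated cells for no effect and reference antibiotic for full effect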
# * = called active by the depositor; i = inactive; ? = inconclusive; nt = not tested or not shown; ! = a repeat was not active.
SMILES,Mtb hypoxia rep,CCHFV vOTU inh,PfHsp40 rescue,BH1578 lux ind,ugtP null kill,RN4220 kill
CS(=O)(=O)c1ccc(C(O)C(CO)NC(=O)C(Cl)Cl)cc1 (stereo not given),79.9*,nt,nt,nt,69.9,43.7
COc1cc2ccccc2cc1C(=O)N/N=C/c1cccnc1,nt,10.2,-1.8,-0.1,nt,nt
COc1ccc(C=NNC(=O)c2nc(-c3ccccc3)n(-c3ccccc3)n2)cc1,-1.9,nt,nt,nt,4.6,-2.3
COc1ccc(C=Nn2cnc3c([nH]c4ccc(F)cc43)c2=O)cc1CSc1ccccn1,9.4,nt,nt,nt,10.7,4.2
COc1ccc(C=NNC(=O)c2cccc(C(=O)NN=Cc3ccc(OC)c(OC)c3)n2)cc1OC,-2.4,nt,nt,nt,5.4,0.2
CN(c1ccc(OCC(=O)Nc2cc(Cl)ccc2C(=O)O)cc1)S(=O)(=O)c1ccc(F)cc1,9.7,11.7,26.5*,1.6,10.4,4.8
CCN(CC)CC(=O)n1c2c(c3ccccc31)CCCC2,10.7,-0.4,-0.3,-0.2,13.4,5.6
Cc1ccc(S(=O)(=O)N2C(c3ccc(Cl)c(Cl)c3)CC=C(C(=O)O)C2c2cccc(Cl)c2)cc1 (stereo not given),10.5,-6.9,nt,nt,100.1*,88.0*
COc1cc(/C=C2\SC(N)=NC2=O)ccc1OCC(=O)Nc1ccc(C)cc1,53.4*,20.3,0.6,-0.4,-7.5,5.8
OCCCn1c(C2CCCN2c2nc(-c3ccc(F)cc3)cs2)nc2cc(C(F)(F)F)ccc21 (stereo not given),14.9,6.6,145.2*,0.8,-1.9,-18.4
COC(=O)C1=C(c2cccc(C#N)c2)CC2CCC1N2C(=O)NCCc1ccccc1 (stereo not given),7.9,nt,nt,nt,5.6,5.0
CCOC(=O)CSc1nnc(CNC(=O)c2cccc(C)c2)n1C,7.2,-2.0,47.4*,-0.3,17.9,2.3
Oc1c(CNc2ccccc2)cc(COCc2ccccc2)c2cccnc12,0.1,6.9,53.2*,i,2.8,8.8
Cc1ccc(C(=O)CN2/C(=C(\O)c3ccccc3)C(=O)c3ccccc3S2(=O)=O)c(C)c1,-3.4,nt,35.3*,i,4.8,15.2
O=C(NC(c1ccccc1)C(O)c1ccccc1)C1CCCN1C(=O)OCc1ccccc1 (stereo not given),5.6,nt,nt,nt,9.9,9.7
COc1cccc(CSc2nnc(C(F)(F)F)n2Cc2ccc(F)cc2)c1,2.3,3.4,2.2,-2.2,-16.6,7.3
Cc1ccc(S(=O)(=O)NN=Cc2ccc3c(c2)OCO3)c(C)c1,1.1,nt,nt,nt,10.5,5.6
Cc1c(N2C(=O)c3ccccc3C2=O)c(=O)n(-c2ccccc2)n1C,8.3,-10.4,-0.7,16.7*,1.2,-9.6
CCC(=O)NN=C(C)CC(=O)Nc1cccc([N+](=O)[O-])c1,19.0,nt,nt,nt,4.7,5.6
N#CC(c1ccc(Cl)cc1)c1ccc2c(C(F)(F)F)cc(C(F)(F)F)nc2n1 (stereo not given),nt,-9.4,-0.4,-0.5,100.9*,100.5*
CCN(CC)c1ccc(/C=C/c2ccc3ccc(OC)cc3[n+]2CC)cc1,nt,1.3,321.2*,0.9,98.7*,99.9*
CN(CCNC(=O)c1ccc(C=NO)nc1)Cc1ccccc1,8.4,nt,nt,nt,-0.7,2.5
Cn1c(COc2ccc(Cl)cc2)nnc1SCC(=O)NC1CC1,34.3*,11.3,-0.2,i,3.3,4.6
Cc1ccccc1C(=O)NC(=S)Nc1sc2c(c1C#N)CCCC2,nt,2.8,71.5*,i,12.2,3.5
O=C(NNC(=O)c1cc(Br)ccc1O)c1csc(N2CCOCC2)n1,nt,nt,76.4*,0.9,nt,nt
SMILES,Mtb hypoxia rep,CCHFV vOTU inh,PfHsp40 rescue,BH1578 lux ind,ugtP null kill,RN4220 kill
CCc1ccc(C(C)=NNC(=O)c2ccccn2)cc1,-5.2,nt,nt,nt,-1.7,3.1
O=c1c2ccccc2nc(/C=C/c2ccc(O)c(O)c2)n1-c1ccccc1,-3.2,17.4,-0.5,i,-20.1,11.1
O=C(Nc1cccc(O)c1)c1ccc(Br)cc1,8.6,-8.6,0.3,-0.2,-1.2,9.3
Cc1ccc2c(c1)c(C1=c3ccccc3=NC1=O)c(O)n2C,24.0,-0.3,0.9,-0.4,97.3*,97.6*
Cc1ccccc1OCC(O)Cn1c2ccccc2c2ccccc21 (stereo not given),4.2,3.6,111.5*,i,62.9,34.6
Cc1cc(N2CCCCC2)nc(-c2ccc(Br)cc2)n1,17.4,1.2,-0.7,i,86.5*,-2.0
ON=Cc1ccc(OCc2ccccc2F)c(Cl)c1,12.5,nt,nt,nt,15.8,12.2
COCC=CC1=CC(=O)CC(c2ccc3c(c2)OCO3)C1 (stereo not given),5.3,nt,nt,nt,0.1,-1.0
Cc1nc(C=CC(=O)O)c2cc(C)oc2n1,12.8,nt,nt,nt,-1.3,9.8
CCN(CC)S(=O)(=O)c1cccc(C(=O)N/N=C/c2ccc(O)c(O)c2O)c1,nt,3.1,202.2*,-0.2,nt,nt
O=C(NN=CC1CCCCC1)c1cc(Cl)ccc1O,nt,nt,nt,nt,10.6,7.7
COC(=O)C1=C(c2cc3ccccc3s2)CC2CCC1N2C(=O)N1CCCC1 (stereo not given),10.0,nt,nt,nt,9.1,9.8
CCOc1ccccc1C=C1SC(=S)NC1=O,8.3,8.0,-1.4,-0.4,96.6*,95.2*
Cc1cc(C)nc(SCc2ccc(C(=O)NN=C3CCCC(=O)C3)cc2)n1,4.7,nt,nt,nt,0.4,1.0
C=CCn1c(O)c(C2=c3ccccc3=NC2=O)c2ccccc21,17.2,2.2,-1.1,-1.3,97.8*,96.9*
O=C(N/N=C(\c1ccccc1)c1cccnc1)c1cccc(F)c1,nt,10.6,315.4*,-0.3,nt,nt
CCN(CC)S(=O)(=O)c1cccc(C(=O)Nc2ccc(Cl)cn2)c1,5.4,-9.2,56.1*,nt,1.8,8.6
CC[n+]1c(/C=C/c2ccc(OC)c(OC)c2)ccc2ccccc21,7.9,-3.7,-1.6,0.0,3.9,1.0
CC(=O)NC1=NN(C(C)=O)C(c2cccs2)S1 (stereo not given),7.9,2.2,39.9*,-0.3,-1.3,3.8
Cc1cccc(Cc2cnc(N3C(=N)SC(C)C3=O)s2)c1 (stereo not given),8.0,6.9,1.6,-1.3,38.4,89.9*
CC(C)[C@H](NC(=O)c1ccccc1F)C(=O)NC1CCCCC1,0.1,1.7,1.3,0.1,10.4,6.6
CCN(CC)c1ccc(C=NN=C(c2ccccc2)c2ccccc2)c(O)c1,13.0,nt,nt,nt,9.4,-5.2
C=CCNC(=O)C(C#N)=Cc1cn(-c2ccccc2)nc1-c1cccs1,4.7,nt,nt,nt,-6.7,6.5
COc1ccc(Oc2nc(-c3cccnc3)nc3ccccc23)cc1,-0.9,-8.5,-0.9,i,-9.7,16.6
CCOC(=O)c1ccc(-c2c(-c3ccccc3OC)oc3ccccc23)cc1F,10.3,-24.8,0.5,i,92.4*,-5.5
O=C(c1ccc(Cl)cc1)N1CCN(c2ccc(F)cc2)CC1,nt,-7.7,109.7*,i,4.1,3.0

# Compound activity (PubChem)
